# Measured values published in article PMC12820563, “FoxP3 forms a head-to-head dimer in vivo and stabilizes its multimerization on adjacent microsatellites”.
# In all, about 16,000 sequences were measured (“rpm ratio (pull-down/input)”: median about 0.5, highest 2% from about 5.5 on). Only a selection was taken, and the highest values are over-represented in it overall.
# Molecular target: T1, MBP-FoxP3dN (Mus musculus, UniProt Q99JB6 188-423)
# T1 sequence: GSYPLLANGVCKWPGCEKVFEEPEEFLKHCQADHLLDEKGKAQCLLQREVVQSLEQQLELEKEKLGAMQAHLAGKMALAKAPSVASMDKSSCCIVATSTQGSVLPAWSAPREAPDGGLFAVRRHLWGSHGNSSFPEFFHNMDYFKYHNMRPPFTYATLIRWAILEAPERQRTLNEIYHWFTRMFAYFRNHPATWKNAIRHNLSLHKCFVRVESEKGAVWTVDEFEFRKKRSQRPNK
# Experiment: PD-seq (MBP pull-down with sequencing); 20 mM Tris-HCl pH 7.5, 100 mM NaCl, 1.5 mM MgCl2, 0.4 uM protein, 0.1 uM dsDNA library, 30 min, room temperature, amylose pull-down; high values mean tight binding
# Conditions: protein: recombinant; tags: His6-MBP; chain copies: 2; dsDNA, one strand shown
# Summary of the method: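 A degenerate double-stranded DNA library, filled in with Klenow, was added at 0.1 µM to 0.4 µM His6-MBP-tagged mouse FoxP3 or FoxP1 fragment lacking the N-terminus, expressed in E. coli. Incubation lasted 30 min at room temperature in Tris pH 7.5 buffer with NaCl and MgCl2, after which complexes were collected on amylose resin, washed three times, digested with proteinase K to free the DNA, barcoded by PCR and sequenced by Illumina. Binding is the pooled-replicate reads-per-million enrichment of pull-down over input.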
row,Sequence,binding signal
1,GATGATTGTTCTCCCAGCTGATGAATTGTAGGCGTCGAGTAAACAAATTTTCCTAATCTTTCTGTTCAAGCGCCATCTAC,0.778 RPM ratio (pull-down/input)
2,GATGATTGTTCTCCCAGCTGATGAATTGTATATATCGAGTAAACAAATTTTCCTAATCTTTCTGTTCAAGCGCCATCTAC,3.21 RPM ratio (pull-down/input)
3,GATGATTGTTCTCCCAGCTGATGAATTAAGTCGCTCGAGTAAACAAATTTTCCTAATCTTTCTGTTCAAGCGCCATCTAC,0.441 RPM ratio (pull-down/input)
4,GATGATTGTTCTCCCAGCTGATGAATTGATTCGCTCGAGTAAACAAATTTTCCTAATCTTTCTGTTCAAGCGCCATCTAC,0.331 RPM ratio (pull-down/input)
5,GATGATTGTTCTCCCAGCTGATGAATTGATTTGTTCGAGTAAACAAATTTTCCTAATCTTTCTGTTCAAGCGCCATCTAC,3.85 RPM ratio (pull-down/input)
6,GATGATTGTTCTCCCAGCTGATGAATTCTTGCATTCGAGTAAACAAATTTTCCTAATCTTTCTGTTCAAGCGCCATCTAC,6.02 RPM ratio (pull-down/input)
7,GATGATTGTTCTCCCAGCTGATGAATTAGGGCATTCGAGTAAACAAATTTTCCTAATCTTTCTGTTCAAGCGCCATCTAC,5.05 RPM ratio (pull-down/input)
8,GATGATTGTTCTCCCAGCTGATGAATTATTCCTATCGAGTAAACAAATTTTCCTAATCTTTCTGTTCAAGCGCCATCTAC,0.365 RPM ratio (pull-down/input)
9,GATGATTGTTCTCCCAGCTGATGAATTATTCCCATCGAGTAAACAAATTTTCCTAATCTTTCTGTTCAAGCGCCATCTAC,0.334 RPM ratio (pull-down/input)
10,GATGATTGTTCTCCCAGCTGATGAATTGCGGTATTCGAGTAAACAAATTTTCCTAATCTTTCTGTTCAAGCGCCATCTAC,1.67 RPM ratio (pull-down/input)
11,GATGATTGTTCTCCCAGCTGATGAATTATGTATTTCGAGTAAACAAATTTTCCTAATCTTTCTGTTCAAGCGCCATCTAC,4.76 RPM ratio (pull-down/input)
12,GATGATTGTTCTCCCAGCTGATGAATTCTTCGCATCGAGTAAACAAATTTTCCTAATCTTTCTGTTCAAGCGCCATCTAC,0.708 RPM ratio (pull-down/input)
13,GATGATTGTTCTCCCAGCTGATGAATTCTTTCCCTCGAGTAAACAAATTTTCCTAATCTTTCTGTTCAAGCGCCATCTAC,0.206 RPM ratio (pull-down/input)
14,GATGATTGTTCTCCCAGCTGATGAATTGTTGTGTTCGAGTAAACAAATTTTCCTAATCTTTCTGTTCAAGCGCCATCTAC,6.09 RPM ratio (pull-down/input)
15,GATGATTGTTCTCCCAGCTGATGAATTTTACGATTCGAGTAAACAAATTTTCCTAATCTTTCTGTTCAAGCGCCATCTAC,0.308 RPM ratio (pull-down/input)
16,GATGATTGTTCTCCCAGCTGATGAATTGTGTAATTCGAGTAAACAAATTTTCCTAATCTTTCTGTTCAAGCGCCATCTAC,3.19 RPM ratio (pull-down/input)

row,Sequence,binding signal
1,GATGATTGTTCTCCCAGCTGATGAATTGTGGAAGTCGAGTAAACAAATTTTCCTAATCTTTCTGTTCAAGCGCCATCTAC,0.274 RPM ratio (pull-down/input)
2,GATGATTGTTCTCCCAGCTGATGAATTGTTTATGTCGAGTAAACAAATTTTCCTAATCTTTCTGTTCAAGCGCCATCTAC,7 RPM ratio (pull-down/input)
3,GATGATTGTTCTCCCAGCTGATGAATTTCCGCCGTCGAGTAAACAAATTTTCCTAATCTTTCTGTTCAAGCGCCATCTAC,0.555 RPM ratio (pull-down/input)
4,GATGATTGTTCTCCCAGCTGATGAATTTATGTTGTCGAGTAAACAAATTTTCCTAATCTTTCTGTTCAAGCGCCATCTAC,4.93 RPM ratio (pull-down/input)
5,GATGATTGTTCTCCCAGCTGATGAATTTTTGTGGTCGAGTAAACAAATTTTCCTAATCTTTCTGTTCAAGCGCCATCTAC,0.472 RPM ratio (pull-down/input)
6,GATGATTGTTCTCCCAGCTGATGAATTTCTGTTTTCGAGTAAACAAATTTTCCTAATCTTTCTGTTCAAGCGCCATCTAC,1.13 RPM ratio (pull-down/input)
7,GATGATTGTTCTCCCAGCTGATGAATTAACCGATTCGAGTAAACAAATTTTCCTAATCTTTCTGTTCAAGCGCCATCTAC,0.251 RPM ratio (pull-down/input)
8,GATGATTGTTCTCCCAGCTGATGAATTCTGTATATCGAGTAAACAAATTTTCCTAATCTTTCTGTTCAAGCGCCATCTAC,5.72 RPM ratio (pull-down/input)
9,GATGATTGTTCTCCCAGCTGATGAATTTGCAGCTTCGAGTAAACAAATTTTCCTAATCTTTCTGTTCAAGCGCCATCTAC,1.22 RPM ratio (pull-down/input)
10,GATGATTGTTCTCCCAGCTGATGAATTAACGGGTTCGAGTAAACAAATTTTCCTAATCTTTCTGTTCAAGCGCCATCTAC,0.329 RPM ratio (pull-down/input)
11,GATGATTGTTCTCCCAGCTGATGAATTGTAAACGTCGAGTAAACAAATTTTCCTAATCTTTCTGTTCAAGCGCCATCTAC,0.874 RPM ratio (pull-down/input)
12,GATGATTGTTCTCCCAGCTGATGAATTAACAACTTCGAGTAAACAAATTTTCCTAATCTTTCTGTTCAAGCGCCATCTAC,0.722 RPM ratio (pull-down/input)
13,GATGATTGTTCTCCCAGCTGATGAATTCGCAGCTTCGAGTAAACAAATTTTCCTAATCTTTCTGTTCAAGCGCCATCTAC,0.653 RPM ratio (pull-down/input)
14,GATGATTGTTCTCCCAGCTGATGAATTTGTTTTATCGAGTAAACAAATTTTCCTAATCTTTCTGTTCAAGCGCCATCTAC,6.46 RPM ratio (pull-down/input)
15,GATGATTGTTCTCCCAGCTGATGAATTAACGCATTCGAGTAAACAAATTTTCCTAATCTTTCTGTTCAAGCGCCATCTAC,6.02 RPM ratio (pull-down/input)
